# Inconclusive results are not listed. A call without a number means that no potency is given here. Active and inactive are the calls of the source. Calls come from the whole dose curve; as a rule, active = well fitted inhibition curve with a large enough effect; inconclusive = small, poorly fitted or top-dose-only effect; inactive = no such curve, though single readings can be large or run the other way.
# Target: Tumor susceptibility gene 101 protein (Homo sapiens) (UniProt Q99816)
# Assay: qHTS Assay for Iinhibitors of HIV-1 Budding by Blocking the Interaction of PTAP/TSG101: Hit Validation (AID 651600); note: nearly all actives have a fitted effect of over 70% in size
# Conditions: PTAP peptide/TSG101 UEV interaction, biochemical assay; series mostly up to 57.5 µM
# In short: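 Tsg101 binding domain 10 uM + FITC-PTAP peptide 50 nM (final), 10 mM HEPES pH 7.5/0.15 M NaCl/0.01% Tween 20/3 mM EDTA/0.1 mM TCEP; 20 min RT; FP read, FITC filters.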
# Potency is the fitted concentration of half-maximal effect.
# Tumor susceptibility gene 101 protein (Homo sapiens), sequence (Q99816 whole entry, looked up): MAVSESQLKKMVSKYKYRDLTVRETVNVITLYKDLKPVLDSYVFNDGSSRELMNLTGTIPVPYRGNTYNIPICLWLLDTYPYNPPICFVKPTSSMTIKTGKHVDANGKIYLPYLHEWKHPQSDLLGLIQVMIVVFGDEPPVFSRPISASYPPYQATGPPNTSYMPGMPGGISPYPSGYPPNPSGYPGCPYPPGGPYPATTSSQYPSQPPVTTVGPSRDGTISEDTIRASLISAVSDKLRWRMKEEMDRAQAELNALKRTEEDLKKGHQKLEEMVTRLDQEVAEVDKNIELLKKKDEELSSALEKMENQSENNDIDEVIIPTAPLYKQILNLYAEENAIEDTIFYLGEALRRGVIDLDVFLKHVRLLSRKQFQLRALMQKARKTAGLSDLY
row,SMILES,Potency
1,CCC1CCCCN1C(=O)c1cc2cc(Br)ccc2oc1=O (centres undefined),inactive
2,CCOC(=O)C1Nc2ccccc2C2C(O)C(O)CC12 (centres undefined),inactive
3,Cc1ccccc1-c1ccc(/C=C2/SC(N3CCOCC3)=NC2=O)o1,inactive
4,Cc1oc2cc(O)ccc2c(=O)c1-c1nncn1-c1ccccc1,20.6 µM (active)
5,Cc1cccc(NC(=S)NCCC(c2ccccc2)c2ccccc2)c1,inactive
6,S=C(NCc1ccccc1)Nc1cccc(Cl)c1,inactive
7,O=C(O)c1ccc(-n2c(-c3ccc(Br)cc3)n[nH]c2=S)cc1,inactive
8,CC(=O)n1c(C=Nc2ccc(Cl)cc2)c(O)c2ccccc21,16.3 µM (active)
9,CN1CC=C2C(C#N)=C(N)C(C#N)(C#N)C(Cc3ccccc3)C2C1 (centres undefined),inactive
10,Brc1ccc(-c2nc3ccccn3c2Nc2ccc3c(c2)OCCO3)o1,inactive
11,CC[C@@]1(C(=O)OC)N[C@H](CN(C)C(=O)c2ccc(C)cc2)[C@@H]2C(=O)N(Cc3ccccc3)C(=O)[C@@H]21,inactive
12,N#Cc1c(C#N)c(O)c2ccccc2c1O,inactive
13,CSCC(C)N1CCC(n2nccc2NC(=O)CCCc2ccccc2)CC1 (centres undefined),13 µM (active)
14,CCOC(=O)C1CCCN(c2nc3ccccc3nc2C(C#N)C(=O)NCc2ccccc2)C1 (centres undefined),inactive
15,CN1C(=O)NC(c2ccccc2[N+](=O)[O-])C2=C1CCCC2=O (centres undefined),16.3 µM (active)
16,CCN(CC)c1ccc2c(-c3ccc(S(=O)(=O)O)cc3S(=O)(=O)[O-])c3ccc(=[N+](CC)CC)cc-3oc2c1,11.6 µM (active)
17,CC1C2C(c3ccccc3)N(C)C(=O)N(C)C2N(C)C(=O)N1C (centres undefined),inactive
18,CC1(C)CC(=O)C2=C(C1)OC(N)=C(C#N)[C@@H]2c1ccccc1[N+](=O)[O-],inactive
19,CCOc1cc(/C=C(\C#N)c2nc(-c3cccs3)c(NC(C)=O)s2)ccc1O,inactive
20,CCOc1ccc(NC(=O)N(C2CCCCC2)C(C)c2ccncc2)cc1 (centres undefined),inactive

row,SMILES,Potency
1,O=C1c2ccccc2S(=O)(=O)c2cc(N3CCN(C(=O)c4ccccc4)CC3)ccc21,inactive
2,COc1ccccc1NC(=O)C(C)OC(=O)C1CC(=O)N(c2ccc3c(c2)OCCO3)C1 (centres undefined),inactive
3,O=C(Nc1nc2c(s1)CN(Cc1ccccc1)CC2)c1cccc(S(=O)(=O)N2CCc3ccccc32)c1,inactive
4,CN(C)c1ccc(/C=C2\SC(=O)N(CC(O)Cn3c4ccccc4c4ccccc43)C2=O)cc1 (centres undefined),16.3 µM (active)
5,COc1ccc(-n2nc(C(=O)Nc3ccc(OC)c(OC)c3)c3c4ccccc4n(C)c3c2=O)cc1,inactive
6,COc1ccc(C(=O)c2sc3nc(C)cc(-c4cccs4)c3c2N)cc1OC,inactive
7,C=CCOc1ccc(C2OC34CCCCC3C(C#N)(C#N)C2(C#N)C(=N)O4)cc1 (centres undefined),25.9 µM (active)
8,CC(=O)c1ccc(N2C(=O)C3C(C2=O)C(C(=O)c2ccc(Cl)cc2)N2CCCC32)cc1 (centres undefined),inactive
9,COc1ccc2oc3ccccc3c(=O)c2c1,inactive
10,O=C(NCc1cccc(F)c1)c1cccc2c1C(=O)c1ccc(N3CCC(Cc4ccccc4)CC3)cc1S2(=O)=O,10.3 µM (active)
11,Cc1ccccc1N1C(=O)c2cccc3c(N(C)CCO)ccc(c23)C1=O,13 µM (active)
12,O=C1NC(c2ccco2)Nc2sc3c(c21)CCN(Cc1ccccc1)C3 (centres undefined),inactive
13,Cn1c2ccc(F)cc2c2nc3ccccc3nc21,inactive
14,CCN(CC)c1ccc(/C=C(/C#N)c2nc3ccc(C)cc3[nH]2)c(OC(C)C)c1,inactive
15,CCCN(CCC)S(=O)(=O)c1ccc(C(=O)OCCN2C(=O)c3cccc4c(N5CCOCC5)ccc(c34)C2=O)cc1,18.3 µM (active)
16,CCCN1CCN(S(=O)(=O)c2cn(C)nc2C)CC1,inactive
17,Cc1ccc(/C=C/C(=O)Nc2ccc(S(=O)(=O)Nc3onc(C)c3C)cc2)cc1,inactive
18,CN(C)CCNc1ccc2ncn3c4ccc(O)cc4c(=O)c1c23,8.19 µM (active)
19,O=C(CCN1C(=O)/C(=C/c2ccco2)SC1=S)Nc1ccc(O)cc1C(=O)O,inactive

# Reference: PubChem BioAssay (NCATS)
